# Source: PubChem (several laboratories)
# Rows were chosen to be rich in hits. Some 0.61% of all compounds tested hit in one or more screens of this group.
# CatS block: inhibitors of human cathepsin S; inhibition, %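 (tested at 5 µM per compound within 10-compound mixtures)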; recombinant cathepsin S, AMC dipeptide fluorescence, pooled mixtures; P25774; 62,000 tested, 0.06% active; in the data active means inhibition above about 32%, passing the limit was not always enough; inconclusive means no clear call, values can overlap the other calls;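 further: 0% = enzyme without compound and 100% = blank without enzyme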
# Target sequence (P25774 115-331 limits assumed): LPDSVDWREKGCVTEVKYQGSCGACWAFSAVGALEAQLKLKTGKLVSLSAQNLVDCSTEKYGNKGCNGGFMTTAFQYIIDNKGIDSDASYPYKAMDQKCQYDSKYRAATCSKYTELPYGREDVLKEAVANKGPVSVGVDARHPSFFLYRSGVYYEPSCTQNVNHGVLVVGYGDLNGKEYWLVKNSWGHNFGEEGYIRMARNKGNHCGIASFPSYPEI
# WNV protease inh: WNV NS2B-NS3 proteinase inhibition. AID 577. z-score (test concentration not listed). WNV NS2B-NS3 protease, fluorogenic substrate Ex360/Em465; active compounds read low. 65,000 tested, 0.18% active. P06935; in the data active means z-score below about -3
# CatB mix inh: human cathepsin B inhibition by mixtures; P07858; Purified cathepsin B, AMC dipeptide fluorescence, compound mixtures; inhibition, %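 (ten-compound pools at 5 µM per compound and 50 µM total)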; 62,000 tested, 0.06% active; AID 488; in the data active means inhibition above about 22%, passing the limit was not always enough; inconclusive means no clear call, values can overlap the other calls;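 further: 0% = enzyme without compound and 100% = no enzyme blank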
# Htt clearance: compounds clearing mutant huntingtin protein | HeLa Exon1htt(103Q)mCFP, aggregate imaging; zero = plate's median compound well | inhibition, % at 1.5 µM | 47,000 tested, 0.42% active;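 active means inhibition of aggregate fluorescence above about 70%, also judged a hit by eye on the cell image, limit read from the data, passing the limit was not always enough; inconclusive means no rule stated for this call; inactive means not judged a hit on image review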;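 further: cells exposed to compound for three days before fixation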
# CatB block: blocks human cathepsin B protease activity; P07858; purified cathepsin B, fluorogenic substrate, fluorescence; 63,000 tested, 0.1% active; inhibition, %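 (tested at 10 µM)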; AID 453; in the data active means inhibition above about 21%;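 further: 0% = enzyme with no compound and 100% = no enzyme blank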
# CatL inh: blocks human cathepsin L protease activity; P07711; purified cathepsin L, fluorogenic substrate, fluorescence; inhibition, %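 (tested at 10 µM)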; 58,000 tested, 0.17% active; AID 460; in the data active means inhibition above about 45%;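 further: 0% = enzyme with no compound and 100% = no enzyme blank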
# Target sequence (P07711 114-288 limits assumed): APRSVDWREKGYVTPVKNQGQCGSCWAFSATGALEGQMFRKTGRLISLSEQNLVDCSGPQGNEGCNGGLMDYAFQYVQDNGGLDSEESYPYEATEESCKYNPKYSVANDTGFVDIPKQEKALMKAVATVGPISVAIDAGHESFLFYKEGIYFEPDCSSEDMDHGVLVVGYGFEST
# Target sequence (P07711 292-333 limits assumed): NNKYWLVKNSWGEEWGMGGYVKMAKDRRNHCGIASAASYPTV
# * hit, by the source's call; ? = inconclusive; . = no result shown.
SMILES,CatS block,WNV protease inh,CatB mix inh,Htt clearance,CatB block,CatL inh
O=C(Nc1ccc(Cl)cc1)NC1CCCC1Cc1ccco1 (stereo unspecified),0.2,-4.85*,-0.9,29.8,-2.4,-2.8
CCc1nnc(NC(=O)CSc2nnc(-c3ccoc3C)n2CC(C)C)s1,-1.1,0.57,-1.3,.,2.3,-0.1
Cc1ccc2c(c1)-c1c(cnn1CC(=O)Nc1ccccc1N1CCN(C)CC1)CO2,-7.4,-1.04,1.7,.,0.8,8.1
C=CCn1c(SCC(=O)c2ccc(Br)cc2)nnc1C(CC(C)C)NC(=O)c1cccs1 (stereo unspecified),.,.,.,-10.6,.,.
CCCCNC(=O)COC(=O)c1cc2c(C)nn(-c3ccccc3)c2s1,1.6,0.26,6.4,.,-3.9,-2.6
CCOC(=O)CSc1nnc(CSc2nc(C)cc(C)n2)n1Cc1ccco1,.,-0.75,.,-8.9,.,.
COc1ccccc1N1CCN(C(=O)CSc2nc(-c3ccccc3)cc(=O)[nH]2)CC1,11.0,0.18,1.7,.,1.3,5.6
CCC(=O)Nc1ccc2c(c1)ncn2-c1ccc(OC)cc1,.,.,.,-56.8,.,.
O=C(COc1ccccc1)NC(Cc1c[nH]c2ccccc12)C(=O)O (stereo unspecified),-2.7,-1.06,-3.2,70.6*,5.5,10.8
CCN(C(=O)COc1cc(=O)n(C)c2ccccc12)c1cccc(Cl)c1,1.3,-0.7,0.2,.,57.1*,-0.9
COc1ccc(C2C(C(=O)NCc3ccccn3)c3cc(OC)c(OC)cc3C(=O)N2C)cc1 (stereo unspecified),-10.1,-0.42,-3.3,.,5.0,58.9*
Cc1ccc2nc(/C(C#N)=N/O)[nH]c2c1,12.1,0.08,8.7,-53.2,-0.5,8.3
Cc1cc(C)n2nc3nc4c(cc3c2n1)CCCC4,1.0,-0.94,-2.8,.,3.7,-33.6
CCC(C(=O)O)n1nnc(-c2ccc(-c3ccc(OC)cc3)cc2)n1 (stereo unspecified),3.7,0.39,0.5,9.9,-3.0,65.7*
Cc1cc2ncn(S(=O)(=O)c3ccc(S(=O)(=O)N4CCCCCC4)cc3)c2cc1C,.,.,.,71.4*,.,.
CCC(=O)N/C(=N/c1nc(C)cc(C)n1)Nc1cccc(OC)c1,-8.6,-0.02,-4.4,19.6,-3.4,0.0
CC(C)c1nc2cc3ccccc3cc2[nH]1,3.9,-1.21,-5.0,6.2,-3.5,14.5
CCOC(=O)C1CCCN(CC(=O)Nc2c(C(=O)OC)[nH]c3ccc(Cl)cc23)C1 (stereo unspecified),-6.7,-0.22,-3.4,.,-2.1,1.9
COc1ccc(OC)c(S(=O)(=O)NCc2ccccc2)c1,0.0,0.31,-1.9,.,0.0,20.7
COc1ccc(OC)c(NS(=O)(=O)Cc2ccccc2)c1,7.5,-0.38,2.5,.,12.2,72.9*
COc1ccc(OC)c(NC(=O)Cn2cc(C(=O)c3ccco3)c3ccccc32)c1,-4.8,1.18,-2.8,75.8*,2.8,-3.5
COc1cccc(C(=O)Oc2cc(-c3ccccc3)no2)c1,.,.,.,8.5,.,.
CCOC(=O)CSc1nnc(Cc2ccccc2)n1Cc1ccco1,-3.8,-0.55,-2.7,44.9,5.7,92.3*
CCOC(=O)CSc1nc(C)cc(=O)[nH]1,2.5,-0.31,0.1,71.3*,-2.7,.
O=C(COc1ccccc1)Nc1ccc(S(=O)(=O)N2CCOCC2)cc1,-2.7,-1.34,-1.7,-43.5,1.6,5.1
SMILES,CatS block,WNV protease inh,CatB mix inh,Htt clearance,CatB block,CatL inh
CCC(Sc1nnnn1-c1ccccc1)C(=O)NC(C)c1ccccc1 (stereo unspecified),-4.3,-0.54,-0.5,71.2*,0.5,10.2
COc1ccc(-c2ccnc(SCC(=O)Nc3ccccn3)n2)cc1,.,.,.,7.9,.,.
CC(C(=O)Nc1nccs1)N1C(=O)C2CC=CCC2C1=O (stereo unspecified),11.6,0.67,-6.8,-6.8,0.1,8.6
CCOC(=O)C1CCN(C(=O)c2cccnc2Cl)CC1,.,.,.,10.5,.,.
NC(=O)NC1CCCc2c1[nH]c1ccc(Cl)cc21 (stereo unspecified),3.7,-3.01*,0.9,.,0.8,-2.3
CN(C1CCCCC1)S(=O)(=O)c1ccc(Cl)c(C(=O)O)c1,17.2,0.99,1.0,.,7.3,48.3*
O=C(COc1ccc(F)c(Cl)c1)c1ccc[nH]1,-11.1,-0.75,2.4,-7.7,-0.6,-5.8
